# PubChem BioAssay AID1851 (National Center for Advancing Translational Sciences (NCATS), 2009)
# Where “and” joins values, the source holds several entries; their conditions need not be identical. Equal entries are not always repeated. Hit rate of the full screen: of about 16,000 compounds, about 5,100 (32%) were called active. Not shown: some 25% with an inconclusive outcome. The list shows a part of the results. Unmarked numbers belong to inactive results. The call rests on the fitted dose curve; in most records, active means well fitted curve in the direction sought with a large enough effect; inconclusive means small, poorly fitted or top-dose-only effect, or effect the other way; inactive means no such curve, though single readings can be large or run the other way.
# Molecular target: Cytochrome P450 3A4 (Homo sapiens) (UniProt P08684)
# Sequence (P08684 whole entry, looked up): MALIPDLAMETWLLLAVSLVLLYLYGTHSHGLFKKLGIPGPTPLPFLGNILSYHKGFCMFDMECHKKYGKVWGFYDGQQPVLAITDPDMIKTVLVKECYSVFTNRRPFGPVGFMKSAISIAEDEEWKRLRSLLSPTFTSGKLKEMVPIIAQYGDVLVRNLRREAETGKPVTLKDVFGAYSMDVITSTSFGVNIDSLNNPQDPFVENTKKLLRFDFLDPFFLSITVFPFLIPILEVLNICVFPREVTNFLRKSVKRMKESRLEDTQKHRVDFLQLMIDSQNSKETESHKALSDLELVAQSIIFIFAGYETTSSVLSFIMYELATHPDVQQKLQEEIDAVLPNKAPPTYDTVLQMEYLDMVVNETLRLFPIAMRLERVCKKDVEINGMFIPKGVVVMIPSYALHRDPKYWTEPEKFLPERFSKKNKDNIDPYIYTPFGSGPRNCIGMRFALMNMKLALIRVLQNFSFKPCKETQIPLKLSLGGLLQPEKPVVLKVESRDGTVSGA
# Experiment: Cytochrome panel assay with activity outcomes
# Settings: recombinant CYP, pro-luciferin dealkylation, luminescence, p450-cyp3a4; series mostly up to 57.1 µM
# On the % scale 0 is the no-effect control and ±100 the full control effect.
Compound,"activity, negative = inhibition",AC50
Cn1cccc1C(=O)N1CCC[C@@]2(CCN(Cc3cc(C(F)(F)F)cc(C(F)(F)F)c3)C2)C1,,15.8 µM (active)
COc1ccc(NC(=O)CCNS(=O)(=O)c2ccc3c(c2)CCC(=O)N3)cc1,,15.8 µM (active)
CCCOC(=O)c1ccc(NC(=O)c2cn(CC)c3nc(C)ccc3c2=O)cc1,,inactive
Cn1c(=O)c2cn(-c3ccccc3)cc2n(C)c1=O,-2.19% [at 11.4 µM],
O=C(O)c1cc(S(=O)(=O)NCC2CCCO2)ccc1Cl (configuration not stated),,inactive
O=c1n(-c2ccccc2)c(=O)n2n1CC[C@H]1/C(=N\OC[C@@H](O)COCc3ccco3)[C@H]3O[C@@H]3[C@@H](O)[C@@H]12,-24.1% [at 11.4 µM] and -23% [at 11.4 µM],
COc1cc(/C=N/NC(=O)c2cccc([N+](=O)[O-])c2)ccc1OCc1ccc(C)cc1,,1.41 µM (active)
CC(=O)Nc1ccc(OCC(O)Cn2c3ccccc3c3ccccc32)c(C)c1 (configuration not stated),,3.98 µM (active)
NS(=O)(=O)c1ccc(NC(=O)Nc2cccc3ccccc23)cc1,-6.44% [at 11.4 µM],
Cc1cccc2cc(CN(Cc3ccccc3)C(=O)c3cccc(F)c3)c(Cl)nc12,,8.91 µM (active)
COc1ccc(C(C(=O)NC2CCCCC2)N(C(=O)c2sc(C)nc2C)c2ccc(C(C)=O)cc2)cc1 (configuration not stated),,25.1 µM (active)
O=C(c1ccco1)N1CCC2(CCN(Cc3ccncc3)CC2)CC1,,12.6 µM (active)
O=c1c(-c2cccs2)nc2cncnc2n1Cc1ccc(F)cc1,,12.6 µM (active)
Nc1nc2n[nH]nc2c(=O)[nH]1,,inactive
Cc1ccc(NC2=NC(c3ccccc3)n3c(nc(C)cc3=O)N2)c(C)c1 (configuration not stated),,14.1 µM (active)
C/C(CCC(=O)OC[C@@H]1O[C@H](C#Cc2ccccc2)C=C[C@@H]1Oc1ccc(C)cc1)=N/OC[C@@H](O)COCc1ccco1,,3.16 µM (active)
Cc1cccc(-c2nc(CN3CCCC(C(=O)NC4CCCCC4)C3)c(C)o2)c1 (configuration not stated),,3.16 µM (active)
CS(=O)(=O)Nc1cccc(-c2nccc(-n3ccnc3)n2)c1,,1.58 µM (active)
CCC/C=C(\CCC)C(NS(=O)(=O)CC12CCC(CC1=O)C2(C)C)c1ccc(C(=O)OC)cc1 (configuration not stated),,3.98 µM (active)
CCCCn1c(SCC(=O)N2CCCC2)nc2c1c(=O)n(C)c(=O)n2C,,17.8 µM (active)
Nc1[nH]c(=O)nc2c1ncn2[C@H]1O[C@@H](CO)[C@@H](O)[C@@H]1O,-8.49% [at 11.4 µM],
O=C(O)C1=CC(=C(c2ccc(O)c(C(=O)O)c2)c2ccc(O)c(C(=O)O)c2)C=CC1=O,,inactive
CO[C@@H]1COC(=O)C/C=C\[C@@H](C)[C@H](OC)COC(=O)[C@@H](C)COC(=O)C/C=C\[C@H]1C,-12.1% [at 11.4 µM],
CC(C)(C)C(=O)NNC(=O)CCCOc1ccc(Cl)cc1Cl,,inactive

Compound,"activity, negative = inhibition",AC50
CCC(=O)Nc1ncnc2ncn(C(=O)CC)c12,-6.29% [at 11.4 µM],
COc1ccccc1NC(=S)NC(=O)c1ccc(-c2ccc(Cl)cc2)o1,-7.71% [at 2.29 µM],
CC(=O)c1cccc(NC(=O)c2csc(-n3nc(C)cc3C(F)(F)F)n2)c1,,10 µM (active)
CC(/C=N/n1c(-c2cccnc2)n[nH]c1=S)=C\c1ccccc1,,2 µM (active)
NS(=O)(=O)c1ccc(NCc2nc3ccccc3[nH]2)cc1,-19.2% [at 11.4 µM],
CN(C)CC[C@H](c1ccc(Cl)cc1)c1ccccn1,,inactive
CC(=O)N/N=C/c1cc([N+](=O)[O-])ccc1OCCOc1ccccc1,,inactive
O=c1[nH][nH]c(C(F)(F)F)c1C=Nc1ccccc1,,inactive
CC1(C)CC(=O)C/C(=N/NC(=O)CCCOc2ccc(Cl)cc2Cl)C1,-15.2% [at 2.29 µM],
O=C(CN1C(=O)c2cccc3cccc(c23)C1=O)N1CCCCCC1,,10 µM (active)
O=C(O)c1nnsc1-c1ccc(-c2snnc2C(=O)O)cc1,-0.252% [at 11.4 µM],
CC(C)(C)N1C(=O)[C@H]2[C@H]3[C@H](O)[C@H](O)C/C(=N/NC(=O)OCc4ccccc4)[C@H]3CC[C@@H]2C1=O,-22.6% [at 11.4 µM],
CCOC(=O)CCc1c(C)nc2ncnn2c1C,,inactive
NCCSS(=O)(=O)CCN,5.43% [at 11.4 µM],
O=C1c2ccccc2S(=O)(=O)N1CCCCN1CCN(c2ncccn2)CC1,,inactive
CN(C)Cc1ccc(O)c(CN(C)C)n1,-18.2% [at 11.4 µM],
COc1ccccc1NC(=O)C(C/C=C(\C)Cl)C(C)=O (configuration not stated),,14.1 µM (active)
Cc1cccc(C)c1NC(=O)Nc1ccc(S(N)(=O)=O)cc1,-9.51% [at 11.4 µM],
Cc1csc(NC(=O)Cc2c[nH]c3ccccc23)n1,,35.5 µM (active)
N=c1n(CCN2CCOCC2)c2ccccc2n1CC(=O)c1ccc(Cl)c(Cl)c1,11.5% [at 2.29 µM],
CCC(=O)NNc1cc(=O)c2c(=O)n(C)c(=O)n(C)c2[nH]1,1.3% [at 2.29 µM],
CN(C)C(=O)c1ccc(-c2cncnc2NC2CCNCC2)cc1,,inactive
c1cncc(CNCc2cccnc2)c1,-27.6% [at 11.4 µM],
CCOc1ccc(-c2c[n+](=O)c3c(n2[O-])CCCC3)c(OCC)c1,,inactive

Compound,"activity, negative = inhibition",AC50
COc1cccc([C@@H]2Oc3ccc(OC)cc3/C(=N/O[C@@H](C)c3cc(-c4c(C)cc(C)cc4C)no3)[C@@H]2O)c1,,1.58 µM (active)
O=S(=O)(c1ccc(F)cc1)n1ccc(-c2cnc(-c3ccccc3)s2)n1,,11.2 µM (active)
CCCCCCN(CCCCCC)C(=O)Cc1c(-c2ccc(Cl)cc2)[nH]c2ccc(Cl)cc12,,12.6 µM (active)
COc1ccccc1CNc1ncnc2ccc(-c3ccc(N(C)C)cc3)cc12,,2 µM (active)
COc1ccc(-n2nnnc2/C=C\Nc2ccccc2C(=O)c2ccccc2)cc1,,inactive
COc1ccc(NC(=O)N2CCCC3(CCN(S(C)(=O)=O)CC3)C2)cc1,,31.6 µM (active)
CC(=O)c1cnc2cc(C)nn2c1C,,inactive
COc1cccc(Cn2c(=O)c(-c3cn(C)c4ccccc34)nc3cnc(OC)nc32)c1,,7.94 µM (active)
O=C(O)[C@@H](O)[C@@H](O)[C@@H](O)[C@@H](O)C(=O)O (tested in a mixture with another compound),,inactive
Cc1cccc(/C(N)=N/OC(=O)CCCN2C(=O)c3ccccc3C2=O)c1,,4.47 µM (active)
Cc1ccc(Nc2nc(-c3sc(NC(=O)c4ccc([N+](=O)[O-])cc4)nc3C)cs2)cc1,,10 µM (active)
O=C(O)[C@@H](O)[C@@H](O)[C@H](O)[C@H](O)CO,-3.9% [at 11.4 µM],
O=C(O)[C@@H]1[C@@H](C(=O)Nc2ncccn2)[C@@H]2C=C[C@@H]1O2,-13% [at 11.4 µM],
Cc1cccc(CNc2ncncc2-c2ccccc2C(F)(F)F)c1,,0.0794 µM (active)
Cc1cccc(NC(=O)CSc2nnnn2C)n1,,inactive
O=C(NCCc1c[nH]c2ccccc12)[C@H]1C[C@@H]1[C@H](NP(=O)(c1ccccc1)c1ccccc1)c1ccccc1,,1.58 µM (active)
COC(=O)[C@@]1(Cc2ccc(F)cc2)[C@H]2c3cc(C(=O)N(C)C)n(Cc4ccc(C)o4)c3C[C@H]2CN1C(=O)c1ccccc1,,2.51 µM (active)
C=CCSc1ncccc1C(=O)NCc1ccc(C)cc1,,11.2 µM (active)
CCC/C=C(\CCC)C(NS(=O)(=O)c1cccc2cccnc12)c1ccc(C(=O)OC)cc1 (configuration not stated),,5.01 µM (active)
Clc1ccc(-c2noc(CN3CCCCC3)n2)cc1,-11.9% [at 11.4 µM],
COc1ccc(-c2nsc3c(N4CCCCC4)ncnc23)cc1,,inactive
COc1ccccc1CNc1ncnc2ccc(-c3ccccc3OC)cc12,,6.31 µM (active)
CC(=O)CCCCn1c(=O)c2c(ncn2C)n(C)c1=O,,inactive
CCN1C(=O)[C@H]2[C@H]3[C@H](O)[C@H](O)C/C(=N/OC[C@@H](O)[C@H]4O[C@H]5OC(C)(C)O[C@H]5[C@@H]4O)[C@@H]3CC[C@@H]2C1=O,-16.2% [at 11.4 µM],
